The results in this text go back to ChEMBL document CHEMBL3988442, “University of Dundee, Small-Polar-MMV Screening Library” (2021).

The structures appear in SMILES notation. Hit rate of the full screen: of about 69,000 compounds, about 950 (1.4%) showed an effect of 50% or more. This excerpt belongs to a sample that is enriched for strong results.

For the assay, the system named is Mycobacterium tuberculosis. Description: Cornell M. t heat shock assay. Note: in the data most compounds retested in dose-response had high values. Format: functional, organism-based. Details: dose or concentration left out as unconfirmed.
On to `Cc1csc(CN2CCn3c(COc4cccnc4)cnc3C2C)n1.O=C(O)C(F)(F)F.O=C(O)C(F)(F)F` (stereo unspecified), for which the “Percent Effect” value turned out to be 18.26%. As for `Clc1ccccc1C1(c2ccnc(C3CC3)n2)CCNCC1`, the “Percent Effect” value is listed as -18.26%.

Consider `O=S(=O)(CCN1CCCC1Cn1cccn1)c1ccccc1` (stereo unspecified), for which the “Percent Effect” value was determined as 15.63%. Turning to `CCc1cccc2c(CC(=O)N(C)CCN(C)C)c(C)[nH]c12.O=C(O)CC(O)(CC(=O)O)C(=O)O`, the “Percent Effect” value is 1.394%. For the compound `Cc1cccc(N2CCc3ncc(CNS(C)(=O)=O)n3CC2)n1.O=C(O)C(F)(F)F`, the “Percent Effect” value is given as -36.69%. Under `Cc1cc(NCc2ccc(O)cc2)n2nc(C)cc2n1` stands 21.53%; under `CCC1CN(C(=O)c2ccc(=O)[nH]c2)CCC(=O)N1Cc1ccccc1` (stereo unspecified), 106.1%. Under `COCCOc1ccc(NC(=O)C2CC(=O)N(C)C2)cn1` (stereo unspecified) stands 4.167%; under `Cc1cccnc1CN1CCN(c2noc(-c3ccccc3)n2)CC1`, 100.3%. As to `COc1ccc(Cl)cc1C(C(=O)O)N(C)Cc1ccon1` (stereo unspecified), the “Percent Effect” value is listed as -13.11%. In the case of `CC(Cn1cccn1)NCc1csc(Cc2ccccc2)n1` (stereo unspecified) it was 103.2%; in that of `COCCC(=O)NC1CCN(CC2(c3cccc(F)c3)CCCC2)CC1.Cl`, 23.79%.

Turning to `c1ccc2nc(N3CCOC(Cn4cncn4)C3)cnc2c1` (stereo unspecified), the “Percent Effect” value is recorded as -13.9%. In the case of `Cc1ccc(CN2CC3(CCN(C(=O)c4cccnc4)C3)C2)o1.O=C(O)C(F)(F)F.O=C(O)C(F)(F)F` it was 25.41%. `CO[C@@H]1CCN(Cc2cccs2)[C@@H]2CN(Cc3ccncc3)C[C@@H]21.O=C(O)C(F)(F)F.O=C(O)C(F)(F)F.O=C(O)C(F)(F)F`: the “Percent Effect” value was 42.16%. Under `Cc1ccccc1N1CCN(c2ccncn2)C(C)C1` (stereo unspecified) stands 56.56%; under `Cc1ccc(CN2CCC3(CCC(=O)N3CC(=O)N(C)C)CC2)s1.O=C(O)C(F)(F)F`, 11.8%. Under `COc1cccc(CN2C[C@@H]3COC[C@]3(COCc3ccccn3)C2)c1.O=C(O)C(F)(F)F.O=C(O)C(F)(F)F` stands -27.12%; under `Cc1noc([C@@H]2C[C@H]3OCC[C@H]3N(S(=O)(=O)c3cccnc3)C2)n1.O=C(O)C(F)(F)F`, -33.58%.

Take `CCCc1nc(CNC2(c3nccs3)CCCC2)cs1`: the “Percent Effect” value is recorded as 94.85%.

Regarding `CN[C@H]1CC[C@]2(CC1)CNC(=O)c1cc(C)ccc1O2`, the “Percent Effect” value worked out at -8.947%. As for `Cc1nsc(NCCNS(=O)(=O)c2ccccc2)n1`, the “Percent Effect” value was determined as -4.682%.

As to `Fc1ccc(F)c(CN2CCC(c3cnccn3)CC2)c1`, the “Percent Effect” value is reported as -4.596%.

As to `OC1(CN2CCCCC2)CCN(Cc2c[nH]c(CC3CCCC3)n2)C1` (stereo unspecified), the “Percent Effect” value turned out to be 56.92%. In the case of `COc1ccc(C(=O)N2CC(=O)N(Cc3cccs3)CC(O)C2)cc1` (stereo unspecified) it was 14.04%. In the case of `COc1ccc(-c2cc(C3CCNCC3)ccn2)cc1.Cl` it was -16.31%; in that of `O=C(NCc1cccnc1)N[C@H]1CC[C@@]2(CCC(=O)N2CC2CC2)CC1.O=C(O)C(F)(F)F`, 35.19%; in that of `O=C(Nc1nc2c(s1)CCC2)NC1CCCC1`, 7.852%. Under `CC(C)Cc1nc(CN2CCc3onc(-c4cccc(F)c4)c3C2)no1` stands 52.2%; under `Cc1cccc(CN2CCc3onc(Cn4cccc4)c3C2)n1.O=C(O)C(F)(F)F`, 14.85%; under `c1ccc(Cn2ccnc2CN2CCCC2c2noc(C3CC3)n2)cc1` (stereo unspecified), 104.2%.

Consider `c1ccc(CNc2ccccc2N2CCCC2)nc1`, for which the “Percent Effect” value is reported as 50.65%. In the case of `COc1cc(C(=O)Nc2cn[nH]c2)ccc1C` it was -19.45%. In the case of `CCN1CCC2(CC1)OCCN2C(=O)c1cc(Cl)c(OC)c(Cl)c1.Cl` it was 13.79%; in that of `CCC(CN1CCN(C)CC1)NC(=O)C1(c2cccc(F)c2)CC1.O=C(O)CC(O)(CC(=O)O)C(=O)O` (stereo unspecified), 1.881%; in that of `Cc1nc[nH]c1CN(Cc1ccccc1F)C1CC(C)(C)NC(C)(C)C1.O=C(O)CC(O)(CC(=O)O)C(=O)O`, -2.69%. In the case of `Cn1ccnc1CN1C[C@@H]2[C@@H](C1)OCC(=O)N2CC1CCCC1.O=C(O)C(F)(F)F` it was -35.26%; in that of `CC(C)c1n[nH]c(C(=O)Nc2ccccn2)c1Br`, -0.4918%. With `COCC(=O)NC1CC2(CCN(Cc3ccco3)CC2)c2ccccc21.O=C(O)C(F)(F)F` (stereo unspecified), the “Percent Effect” value worked out at -0.75%.

`CNC(=O)CN1CCCC12CCN(C(=O)c1ccc(F)cc1)CC2.O=C(O)C(F)(F)F`: the “Percent Effect” value was determined as -33.92%. Under `Fc1cccc(Cl)c1CNCCOc1ccccn1` stands -12.87%; under `CC(C)NC(=O)N(Cc1cc(O)nc2ccccc12)C(C)C`, -8.593%.

Regarding `CN(C)S(=O)(=O)NCc1cccnc1Oc1ccccc1`, the “Percent Effect” value is on record as -4.23%. As for `Cc1cccc(CN2C(=O)C[C@@H]3[C@@H]2CCN3Cc2ccsc2)n1.O=C(O)C(F)(F)F.O=C(O)C(F)(F)F`, the “Percent Effect” value is -5.235%. As for `O=C(O)C(F)(F)F.O=C(O)C(F)(F)F.O=C(O)CN1CCC(F)(F)C2(CCN(c3ccccn3)C2)C1` (stereo unspecified), the “Percent Effect” value is recorded as -7.749%. In the case of `CN1C[C@@H]2CC[C@H](CC1=O)N2C(=O)c1cc2ccccc2[nH]c1=O` it was 6.279%; in that of `CCc1ocnc1C(=O)N1CCOC(CCCC(C)C)C1` (stereo unspecified), 2.233%. In the case of `FC(F)(F)c1ccc(-c2cc(NC3CCNCC3)nc3[nH]ccc23)nc1` it was 16.27%; in that of `Cc1ccccc1C1CCN(CCn2cc(-c3nccs3)nn2)C1` (stereo unspecified), 59.14%; in that of `Cl.O=C(c1cccnc1)N1CCC2(CC1)CNc1c(F)cccc12`, 4.233%.

In the case of `CC(C)CN1Cc2nc(N3CCCC3)ncc2C1=O`, the “Percent Effect” value was -13.83%. Take `CN1CCCN(C(=O)c2cnsn2)c2cc(Cl)ccc21`: the “Percent Effect” value is recorded as -8.8%. For the compound `O=C(O)C(F)(F)F.O=C(c1cccc(F)c1)N1CCC2(CC1)CC(N1CCOCC1)C2`, the “Percent Effect” value is recorded as -0.407%. Under `CN(C)CC(=O)N1CCc2sc(C(=O)N3CCOCC3)cc21` stands 54.7%; under `CCc1nc(-c2ccnc(N3CCNCC3)n2)no1.Cl.Cl`, -8.056%; under `Cc1noc(C)c1CN1CCc2ncnc(-c3cccnc3)c2CC1.O=C(O)C(F)(F)F.O=C(O)C(F)(F)F`, 12.88%.

Turning to `CC1CCN(c2ncc3c(n2)CN(C2CCS(=O)(=O)C2)C3=O)CC1` (stereo unspecified), the “Percent Effect” value was -20.34%. Under `CC1CCN(C(=O)C2(Cc3cc(C4CCOC4)no3)CCNCC2)CC1.Cl` (stereo unspecified) stands 3.404%. In the case of `Cc1ccc(CNC(c2cccc(F)c2)c2nccn2C)o1.Cl` (stereo unspecified), the “Percent Effect” value was found to be 79.6%. Take `O=C(CCc1n[nH]c2c1CCCC2)N1C[C@@H]2CC[C@H](C1)N(CC1CC1)C2`: the “Percent Effect” value amounted to 90.59%. Take `CN1CC(=O)c2sc(NCCc3ccccc3)nc2C1`: the “Percent Effect” value is -13.74%. Under `Cn1ncc2c1NC(=O)CC2c1cc(Cl)ccc1F` (stereo unspecified) stands -20.48%; under `CN(C)S(=O)(=O)NCc1cccnc1Oc1ccc(F)cc1F`, -13.26%.

With `COc1cccc(CNC2CCCOc3cc(C)ccc32)n1` (stereo unspecified), the “Percent Effect” value is listed as -23.35%. Consider `Cc1cc(N2CCC(CO)(CC3CCCCO3)CC2)c2ccccc2n1` (stereo unspecified), for which the “Percent Effect” value is reported as -3.721%. Turning to `c1ccc(-c2cnc(CN3CCCC3Cn3cccn3)o2)cc1` (stereo unspecified), the “Percent Effect” value is listed as 7.104%. As for `Cc1[nH]/c(=N/C(=O)Cn2nc(N3CCOCC3)ccc2=O)sc1C`, the “Percent Effect” value was -6.271%. In the case of `O=C(c1cscn1)N1CC[C@H]2C[C@H](c3nnc(C4CC4)o3)O[C@@H]2C1` it was 27.2%; in that of `Fc1cccc(N2C[C@H]3CCN(c4cccnc4)C[C@H]3C2)c1.O=C(O)C(F)(F)F`, 98.87%; in that of `CC1=N[C@@]2(CC[C@@H]3CNC[C@@H]32)C(=O)N1CC(C)C.O=C(O)C(F)(F)F`, -9.466%.

`CC(C)CN1CCC2(CCCNC2)C1=O.Cl` (stereo unspecified): the “Percent Effect” value came to -13.24%. For `Cc1nc(CN2CCO[C@@H]3CN(Cc4cccs4)C[C@@H]3C2)cs1.O=C(O)C(F)(F)F.O=C(O)C(F)(F)F`, the “Percent Effect” value was -15.47%. In the case of `COc1cccc(C(NCc2ccc(SC)cc2)c2nccn2C)c1` (stereo unspecified) it was 112.8%; in that of `CNC(=O)c1ccc(S(=O)(=O)NCCc2ccccn2)cc1`, -8.04%; in that of `N#Cc1cccc(CN2C(=O)C3(CCNCC3)Nc3ccccc32)c1`, -29.61%. Under `O=C(CCc1ccccc1Br)NS(=O)(=O)c1ccc2c(c1)OCCO2` stands 6.065%; under `Cc1nc(NCc2cccnc2)c2c(n1)c(C)nn2C`, 15.35%; under `CCN(CC)Cc1cn2c(n1)CN(C(=O)c1cnccn1)CC2.O=C(O)C(F)(F)F`, -4.073%. For `CN1[C@H](CN2CCCC2)C[C@@H]2CN(C(=O)Cc3ccsc3)CC[C@@H]21.O=C(O)C(F)(F)F.O=C(O)C(F)(F)F`, the “Percent Effect” value was -7.166%. `CCn1cc(CN(C)S(=O)(=O)c2cnn(CC)c2C)c(C)n1`: the “Percent Effect” value was 95.67%. In the case of `Clc1cc(CN2CCCN3CCCC3C2)c2ncccc2c1` (stereo unspecified) it was 99%; in that of `CCc1ccc(CN2C[C@H](OCC(=O)N(C)C)[C@H]3COC[C@H]32)o1.O=C(O)C(F)(F)F`, 13.05%; in that of `NC(=O)C(NC(=O)c1ccc(NC2CC2)nc1)c1ccccc1` (stereo unspecified), -7.076%.

For the compound `CCCC1CCCN(Cc2csc(-c3ncccn3)n2)CC1` (stereo unspecified), the “Percent Effect” value came out at 31.96%.

Consider `COc1coc(C(=O)Nc2nc(-c3ccccn3)cs2)cc1=O`, for which the “Percent Effect” value is recorded as 1.222%. In the case of `CCN(Cc1ccc(C(C)=O)cc1)CC1CCOCC1` it was 5.377%; in that of `COc1ccc(CN2CCCC3(CCN(c4ccsc4)C3=O)C2)cc1.O=C(O)C(F)(F)F` (stereo unspecified), 27.7%. Under `CC1(c2ccccc2)CCCN(Cc2nnc(-c3cccnc3)o2)C1` (stereo unspecified) stands 31.3%; under `CC(=O)N1CCc2c(nc(N(C)C)nc2NC(C)Cc2cccs2)C1` (stereo unspecified), 23.93%. Under `Cc1ccc(-c2nc(CN3CCn4c(C)nnc4C3)cs2)o1` stands -2.255%; under `O=C(N[C@@H]1CN(CC2CC2)[C@@H]2CCCO[C@@H]21)c1cscn1.O=C(O)C(F)(F)F`, 21.59%.
